From paper PMC7819943, “Rice protein-binding microarrays: a tool to detect cis-acting elements near promoter regions in rice” come the findings set out here.

Whole data set: some 68,000 sequences, median “fluorescence intensity (a.u.)” near 9,100, cut for the highest 2% near 16,000. The full list was thinned out, with the highest values kept by preference.

Chain of OsWRKY34 (Q0JBA9 entry or part of it): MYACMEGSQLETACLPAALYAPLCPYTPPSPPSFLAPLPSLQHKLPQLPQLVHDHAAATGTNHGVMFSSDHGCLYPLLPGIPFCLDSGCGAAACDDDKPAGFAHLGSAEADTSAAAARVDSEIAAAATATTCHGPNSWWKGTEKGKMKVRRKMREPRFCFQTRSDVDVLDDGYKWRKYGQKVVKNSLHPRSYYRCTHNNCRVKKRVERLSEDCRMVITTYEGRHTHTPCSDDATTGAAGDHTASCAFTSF

The assay addresses OsWRKY34 (Oryza sativa, UniProt Q0JBA9 1-250). The experiment in a line: protein-binding microarray (RPBM); PBS, 2% BSA, 51.3 ng/ul salmon testes DNA, 50 uM zinc acetate, 200 nM TF, 25 C, 1 h; high values mean tight binding. The conditions noted are these: protein: recombinant; tags: N-terminal polyhistidine and DsRed monomer fusion (pET32a); label: CyDye5-dUTP incorporated in the synthesized complementary strand; 3' TTTTT single-stranded linker to array surface; dsDNA, one strand shown. In short, it runs like this:
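In PBS with 2% BSA, salmon testes DNA and 50 µM zinc acetate, 200 nM protein was incubated on a custom Agilent array at 25 °C for 1 h and then washed off. The array had been made double-stranded by primer extension with Cy5-dUTP and blocked with 2% BSA. The proteins were transcription factors fused N-terminally to polyhistidine and DsRed, expressed in E. coli BL21-CodonPlus and purified on Ni–NTA. The binding signal is per-feature fluorescence intensity (arbitrary units) from an Axon 4000B scanner.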
“TACCCACACCGATCTGCCGCTGCCCAGTTCCACCTACTTTCGGAGTCACCTAGTGCAG”: the binding signal was 16800 fluorescence intensity (a.u.).
The result for “GGCGGCGGCGGCAGGGGCGGCGGAGGGTTGGCGGCGGCGGCGGAGTCACCTAGTGCAG” reads 11000 fluorescence intensity (a.u.).
The result for “GTGGGTTTCTAGCATCATAGGGGTATTGTAGTAACTTCCTCGGAGTCACCTAGTGCAG” reads 17400 fluorescence intensity (a.u.); that for “ATCACGGGATTACACAGCAAAGTAGCAAAGCTAAATTTTACGGAGTCACCTAGTGCAG”, 63700 fluorescence intensity (a.u.).
For “GTTCCTTTCAGAAACTGGCATTCGAGTTTTGAGTTTCTCGCGGAGTCACCTAGTGCAG” the value was 8720 fluorescence intensity (a.u.); for “TTGATCCTGCTTTTAGTTATAGTTTTTGTTAGGGTGTATTCGGAGTCACCTAGTGCAG”, 10100 fluorescence intensity (a.u.); for “GCGGATTTCCTTTCTAAACGTGCCAACGATGTGTTCTTGTCGGAGTCACCTAGTGCAG”, 8250 fluorescence intensity (a.u.).
As for “GTTACCGAAGTTTTACTTTATACCATATGTACTCTATCTACGGAGTCACCTAGTGCAG”, the binding signal was 8060 fluorescence intensity (a.u.).
The result for “GCCGGCGGCAGGGTGGGGCGGGGACGCCTGCCGGCGTCGGCGGAGTCACCTAGTGCAG” reads 9860 fluorescence intensity (a.u.); that for “TCTTAGACGGTCCTGACTCGAGGCCCATATATATGCTGGGCGGAGTCACCTAGTGCAG”, 19900 fluorescence intensity (a.u.); that for “ACCATTAACTTTTTCTTAATTCGTTTCACTATTTTTTTAACGGAGTCACCTAGTGCAG”, 9500 fluorescence intensity (a.u.).
For “TCTGGTTCCATTTTCCACGCACAGGAGAGTGATTACTTTTCGGAGTCACCTAGTGCAG” the value was 11200 fluorescence intensity (a.u.); for “AGGAGAGGGGTTTACTCGGTTGAGGATTTTCTTGTTCTCACGGAGTCACCTAGTGCAG”, 8180 fluorescence intensity (a.u.); for “CAAATTCTAGACTTTTTGGTGGGTTGCGTGCGAGGGGTGGCGGAGTCACCTAGTGCAG”, 10500 fluorescence intensity (a.u.).
For “GGGAGGGGCTGCTAATTCGGTGTGATTAGTACAGTAGTTTCGGAGTCACCTAGTGCAG” the value was 10100 fluorescence intensity (a.u.); for “AAATTTAGGTGGAGGGGTGTGGGCGGTTTCGTGCAAAAATCGGAGTCACCTAGTGCAG”, 19100 fluorescence intensity (a.u.); for “TATGACGTCGTTGACTTTTTAACCAACGTTTGACCATCGTCGGAGTCACCTAGTGCAG”, 32900 fluorescence intensity (a.u.).
As for “ATTATCCTCTTGTTTTTCAACTGGAATGAACCACCAACAACGGAGTCACCTAGTGCAG”, the binding signal is 9790 fluorescence intensity (a.u.).
For “AGCTTAACACGCGCCACTTGCCCCTATTTAGCCGCGCCATCGGAGTCACCTAGTGCAG” the value was 9920 fluorescence intensity (a.u.); for “TGTCTAGCTGCTCCGACCAGTCAACCGTTGAACGTTGACTCGGAGTCACCTAGTGCAG”, 14700 fluorescence intensity (a.u.).
On to “ATAAAACAAATGATCAAACGTTGAATAAAAAGTCAACGGCCGGAGTCACCTAGTGCAG”, for which the binding signal is 11100 fluorescence intensity (a.u.).
For “TGGCGTGGTCTCGTCTCTTCGTCTTCGGGTGTGCTCACCGCGGAGTCACCTAGTGCAG” the value was 9650 fluorescence intensity (a.u.); for “CTGCGGGAGGACGGGTCCGGGGCGGGGTCCGGGTCGGTGCCGGAGTCACCTAGTGCAG”, 9780 fluorescence intensity (a.u.).
For “CACCTGCCTCCTCCTACCACCAGCCGCCGCCGACGACTAACGGAGTCACCTAGTGCAG” the value was 8550 fluorescence intensity (a.u.); for “CTCATAATAGATTTACTTTTAATGCCGTTGTTTTGTTTTACGGAGTCACCTAGTGCAG”, 9090 fluorescence intensity (a.u.); for “CCTGTTACCTGTTTGGCTGACTTGGTCAAACACAACTCACCGGAGTCACCTAGTGCAG”, 9460 fluorescence intensity (a.u.).
The result for “TTCTCCACCGCCGCCACCACCACCTCGCCTGGCCGGCCTCCGGAGTCACCTAGTGCAG” reads 18000 fluorescence intensity (a.u.); that for “TTCTTTTTATATTTTCTTTTGTTGGTTTTTTTCGTCTCAACGGAGTCACCTAGTGCAG”, 13200 fluorescence intensity (a.u.); that for “TCGTTGATTTTTGACATGATGTTTGACCATTCTTATTATTCGGAGTCACCTAGTGCAG”, 9750 fluorescence intensity (a.u.).
“AGGGCGGTGGGGCGGCAAGGGACCAGATGGTGGGGCGGCACGGAGTCACCTAGTGCAG”: the binding signal is 11100 fluorescence intensity (a.u.).
In the case of “GTTTATTGTATTTGGAGTAAGTGATTGTAACTTTTTTTTACGGAGTCACCTAGTGCAG”, the binding signal is 9200 fluorescence intensity (a.u.).
Consider “CAGTGGAGGGTTGGATCGGTGTGTAGGGGCTTAAGTGCAACGGAGTCACCTAGTGCAG”, for which the binding signal was 9610 fluorescence intensity (a.u.).
With “GTGCTCGGCTCCTCTCTCAGTAGCTTGTATGTGTCAGTTGCGGAGTCACCTAGTGCAG”, the binding signal is 10500 fluorescence intensity (a.u.).
The result for “GGAGATACGGCGAGGGGAGGGGACGGAGGGGCGGGGTGCGCGGAGTCACCTAGTGCAG” reads 24700 fluorescence intensity (a.u.); that for “TGGCATCATCGACCATACACTTTTGTCAATCCGTTCAGCTCGGAGTCACCTAGTGCAG”, 8910 fluorescence intensity (a.u.).
For “CTTGCTCGTTGTAACTGTTTAATCTATTATGTTTTTTTTTCGGAGTCACCTAGTGCAG”, the binding signal is 11000 fluorescence intensity (a.u.).
The result for “GAGGGGAGGAAGAAGAGGTGGGTGAGAATGACACGTGGGGCGGAGTCACCTAGTGCAG” reads 10600 fluorescence intensity (a.u.); that for “GTTTTACACTATTCACGTTCAACGTTTGACCGTTCGTCTTCGGAGTCACCTAGTGCAG”, 13400 fluorescence intensity (a.u.); that for “CAAGTTATTGACTTTTGGTCATGATGTTACTATTCATCTTCGGAGTCACCTAGTGCAG”, 9120 fluorescence intensity (a.u.).
For “GTTCGTTCGCCCTGCTGCTTCTCCCGCCGCATCCATCCCGCGGAGTCACCTAGTGCAG” the value was 9640 fluorescence intensity (a.u.); for “TACTGTATAGTTGTTACAACTTCCTTTTTAATTATTCAATCGGAGTCACCTAGTGCAG”, 8060 fluorescence intensity (a.u.); for “ACTCACACTAGCTTGAAACTATCTGCGTACTCAAATTCAACGGAGTCACCTAGTGCAG”, 8080 fluorescence intensity (a.u.).
